# Measurements as given in PubChem BioAssay (NCI).
# About 83,000 compounds went through this panel and 20% of them were active in at least one assay; those are over-represented in the sample as a whole.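 48-hour exposure, single concentration, 96-well plates; percent growth endpoint where 0 means no net growth. Active: below 10.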 A number with no mark means an inactive call. Calls of active or inactive are those of the source.
# System: HL-60(TB) leukemia
# Assay: NCI-60 one-dose screen, 48 h (100 = growth as untreated, 0 = no growth, -100 = all killed)
# Conditions: 10 µM unless noted
row,SMILES,growth
1,CN(C)CC(CN(C)C)C(O)c1ccccc1 (stereo not given),99.8%
2,Cc1cc2nc3c4ccc(Br)cc4n(CCN(C)C)c3nc2cc1C,3.73% (active)
3,CCOC(=O)c1ccc(NC(=O)Nc2nncs2)cc1,5.62% (active)
4,Nc1ccc(C2=Nc3cccc4cccc(c34)S2)cc1,76.7%
5,COc1cc(C(C)n2cc(-c3ccccc3)nn2)ccc1OC1CCCCC1 (stereo not given),43.7%
6,N#CC(C#N)=Cc1c(-c2ccccc2)[nH]c2ccccc12,-7.65% (active)
7,O=NN(CC(=O)NNc1ccccc1)CC(=O)NNc1ccccc1,31.6%
8,COc1ccc(/C=N/NC(=O)Cn2nnc3ccccc32)cc1,105%
9,COc1ccc(-c2cn[nH]c2-c2cc(OC)c(OC)c(OC)c2)cc1,-21.2% (active)
10,CCNCc1ccccc1,101%
11,Cc1ccc(C(=O)c2ccc(CC(=O)N/N=C/c3ccccc3O)n2C)cc1,87%
12,COc1ccc(N(c2nc(-c3ccc([N+](=O)[O-])cc3)cs2)C(C)C)cc1,90.1%
13,NCCNc1nc2ccc(F)cc2c2c(=O)c3cc(F)ccc3sc12,21.2%
14,Cn1cc(-c2noc(-c3cn(C)c4ncc(F)cc34)n2)c2cc(Cl)ccc21,82.6%
15,CN(C)CCNc1nc2ccccc2c2c1c1c(n2Cc2ccccc2)-c2ccccc2C1=O,-85% (active)
16,O=S(=O)(NCCNc1nccc(-c2c(-c3cccc(O)c3)nc3sccn23)n1)c1ccc(F)cc1,86.5%
17,[O-]/[N+](=C\C=C\c1ccccc1)c1ccccc1,82.3%
18,Cc1nc(Cl)c2c(n1)N(C)c1ccc(Cl)cc1C(C)C2 (stereo not given),72.2%
19,Cn1ncc(Cl)c1-c1cc(C(=O)N[C@H](CN)Cc2cccc(F)c2)sc1Cl,12.2%
20,Cc1ccc(/C=C(/C#N)n2nnc3ncccc32)cc1,0.0853% (active)

row,SMILES,growth
1,CCCCC[C@H](O)C/C=C1/C(=O)C=C[C@@H]1C/C=C\CCCC(=O)OC,25.1%
2,N#Cc1c(-c2ccccc2)[nH]c2ncc(-c3ccccc3)n2c1=O,97.1%
3,CCCCCCCCCCCCNC(=S)N/N=C/c1ccccc1O,49.1%
4,Cc1ccc(N(CC(=O)Nc2ccc(S(=O)(=O)NC3CCN(C)CC3)cc2)S(=O)(=O)c2ccc(Cl)cc2)cc1,75.7%
5,Nc1no[n+]([O-])c1-c1nnc2c(n1)-c1ccccc1C2=O,13.1%
6,Nc1nsc(C(=O)c2ccc(O)cc2)n1,92.4%
7,C=C1C(=O)O[C@H]2[C@H]1CC/C(CNC(=O)c1cccc3ccccc13)=C\CC[C@@]1(C)O[C@@H]21,-23.9% (active)
8,O=[N+]([O-])c1cc(CCl)ccc1OCCBr,119%
9,Nc1ccccc1-c1cc2c(c3c1[nH]c1ccccc13)CCCCC2,91.6%
10,Cn1cc(-c2nc3c(F)cc4[nH]ncc4c3c3c2CCCC3)c(C(F)(F)F)n1,-11.2% (active)
11,COc1ccc(/C=C/C(=O)c2cc3c(N)c(C(=O)Nc4cccc(Cl)c4C)sc3nc2C)cc1,4.92% (active)
12,NC1=Nc2ccccc2N(O)N1,88.4%
13,O=C1c2cccc3cccc(c23)C(=O)N1Nc1nc(N2CCOCC2)nc(N2CCN(c3ccccc3)CC2)n1,56.3%
14,O=C1c2ccccc2C(=O)N1c1ccccc1,111%
15,O=C(Nc1ccc(Oc2cccc(Cl)c2)c(Cl)c1)c1cccnn1,89.5%
16,Oc1c(I)cc(I)cc1CNCCCN(Cc1ccccn1)Cc1ccccn1,-27.1% (active)
17,COc1ccccc1C(OC(C)=O)OC(C)=O,87%
18,COc1cc2c(c(OC)c1OC)C(=O)CC(c1cccc(C(=O)Nc3ccc(Br)cc3)c1)O2 (stereo not given),13.8%
19,O=C(Nc1cccc(Cl)c1)Nc1cccc(Cl)c1,43.9%
20,CSc1nc(=O)n(Cc2ccc(Cl)cc2)c(=O)[nH]1,105%
